Source: PubChem BioAssay (several laboratories)
Only some compounds are listed: those with a hit (about 3% of all), similar ones and a draw of the others.
CHT block – human CHT choline transport inhibition. B-score at 10 µM. CHT-expressing cells, membrane potential dye, choline response; hits give low values. AID 488975. 310,000 compounds, 0.86% hits. Q9GZV3;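 active = B-score over 3 SD under the library average, and starting fluorescence ratio not unusually high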;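 note: choline stimulus applied at its EC90 after an EC20 pre-addition; B-score computed on integrated fluorescence ratio after choline addition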
Target sequence (Q9GZV3 whole entry, looked up): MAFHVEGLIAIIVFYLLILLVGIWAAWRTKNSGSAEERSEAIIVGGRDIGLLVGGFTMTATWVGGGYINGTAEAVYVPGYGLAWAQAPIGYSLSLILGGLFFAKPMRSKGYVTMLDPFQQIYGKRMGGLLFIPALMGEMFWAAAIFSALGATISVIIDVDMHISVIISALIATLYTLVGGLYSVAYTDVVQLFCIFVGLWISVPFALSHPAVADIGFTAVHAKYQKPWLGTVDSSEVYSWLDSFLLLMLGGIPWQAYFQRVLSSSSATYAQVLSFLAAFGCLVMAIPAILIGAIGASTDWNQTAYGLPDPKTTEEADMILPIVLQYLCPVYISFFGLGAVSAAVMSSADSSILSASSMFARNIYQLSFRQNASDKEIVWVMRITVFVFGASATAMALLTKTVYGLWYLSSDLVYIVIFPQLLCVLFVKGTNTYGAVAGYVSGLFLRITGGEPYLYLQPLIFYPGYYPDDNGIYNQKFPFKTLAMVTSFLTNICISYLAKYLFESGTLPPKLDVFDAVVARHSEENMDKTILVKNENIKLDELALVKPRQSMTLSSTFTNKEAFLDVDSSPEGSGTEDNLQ
Mot1-301 SUMO – inhibitors of SUMOylation pathway: yeast Mot1-301 growth rescue. 320,000 compounds, 1% hits. growth rescue, % at 18.8 µM. S. cerevisiae Mot1-301 growth rescue, ATP luminescence, 38.5C; percent above DMSO median, 100 means doubled;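 active = every valid replicate shows activation above 250% relative to neutral control wells; inactive = the rest, any valid replicate at or below 250%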;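 note: OY570 slx delta 5 strain wells were the positive control but not used for scaling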
CHT PAM – allosteric activators of human choline transporter CHT. Q9GZV3. CHT-expressing cells, membrane potential dye, choline EC20; hits give high values; LV-AA mutant CHT in HEK293 cells. B-score at 10 µM. 310,000 compounds, 0.49% hits. AID 488977;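 active = initial fluorescence not abnormally high and integrated response B-score, plate-corrected, over 3 SD above library mean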
NALP3 yeast inh – inhibitors of NALP3 inflammasome in yeast; Yeast reconstituted NLRP3/ASC/caspase-1, beta-gal luminescence, 24 h; AID 2825; inhibition, % at 10 µM; 330,000 compounds, 0.39% hits;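 active = inhibition of 50% or more; inactive = inhibition below 50%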;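 note: plate controls were induced DMSO wells for no effect and uninduced yeast grown without galactose for full effect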
Bfl-1 A1 inh – inhibitors of the anti-apoptotic protein A1, read as caspase activation; MEF A1-2A-BIM cells, Caspase-Glo 3/7 luminescence, 3 h; percent of clofoctol response, vehicle zero; AID 2462; 330,000 compounds, 0.066% hits; caspase activation, % (test concentration not listed);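 active = over half of replicate activation scores above 10%, or exactly half above 10 with the replicate mean above 10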
NALP1 inh – blocks the NALP1 inflammasome reconstituted in yeast; S. cerevisiae NALP1/ASC/caspase-1 growth, X-gal OD620, 72 h; inhibition, % at 10 µM; 280,000 compounds, 0.61% hits; AID 2071; in the data active = inhibition mostly above about 24%, no sharp cut-off; inactive = mostly below about 32%
NALP3 yeast conf – NALP3 inhibition confirmation in yeast. inhibition, % at 10 µM. yeast expressing human NALP3, luminescence. AID 435006. shares compounds with NALP3 yeast inh. 1,300 compounds, 81% hits; in the data active = inhibition above about 48%
Casp1 ASC ctr – caspase-1-ASC yeast counter-screen hit. AID 488784. inhibition, % at 10 µM. yeast expressing Caspase-1-ASC, luminescence counter screen. 1,000 compounds, 66% hits. shares compounds with NALP3 yeast inh
NALP3 yeast rt – retest-confirmed inhibitor of NALP3 in yeast; shares compounds with NALP3 yeast inh; yeast expressing human NALP3, luminescence read-out; inhibition, % at 10 µM; 1,000 compounds, 53% hits; AID 488794
Starred values were filed as active, the others as inactive; i = inactive; x = no result given; ! = a repeat was not active. Cut-off read from the data, not from the text of the source, unless noted: active = inhibition above about 50%; inactive = the rest.

SMILES | CHT block | Mot1-301 SUMO | CHT PAM | NALP3 yeast inh | Bfl-1 A1 inh | NALP1 inh | NALP3 yeast conf | Casp1 ASC ctr | NALP3 yeast rt
CC(=O)N1CCc2cc(S(=O)(=O)NCCCN3CCCCC3)ccc21 | i | 2.3 | i | -11.5 | -0.1 | 8.8 | x | x | x
CCCN(CC1CCCO1)C(=O)c1cc(COc2ccc(F)cc2F)on1 (configuration not stated) | i | -0.7 | i | 10.5 | 0.2 | -6.8 | x | x | x
Cn1c(=O)c(C(=O)c2ccc(S(C)(=O)=O)c(Cl)c2Cl)c(O)c2ccccc21 | i | 13.9 | i | 8.8 | 0.8 | x | x | x | x
CCOC(=O)c1cnc2c(C)c(Cl)ccc2c1NCCCN1CCOCC1 | i | -5.8 | i | 18.4 | 0.9 | 14.3 | x | x | x
CC1CN(c2nc(N(C)c3ccccc3)nc(N)c2[N+](=O)[O-])CC(C)O1 (configuration not stated) | i | 0.4 | i | 53.5* | -0.3 | 8.5 | 44.0 | 39.5 | 44.0
CCN(CC)c1ccc2c(Cl)cc(=O)oc2c1 | i | 5.2 | i | 58.0* | 1.6 | 11.7 | 52.6* | 59.3* | 44.4
COc1ccccc1C(=O)C1CCCN(C(=O)c2ccc(C(C)=O)s2)C1 (configuration not stated) | i | -2.8 | i | -3.6 | -0.1 | 2.5 | x | x | x
Cc1ncccc1C(=O)N1CCCC(CNC(=O)C2(c3ccc(Cl)cc3)CC2)C1 (configuration not stated) | i | 3.5 | i | 9.5 | 0.7 | -1.9 | x | x | x
NC(=O)c1ccc(NC(=O)COC(=O)C2COc3ccccc3O2)cc1 (configuration not stated) | x | -2.0 | x | 5.2 | -0.1 | x | x | x | x
CCOC(=O)c1cnn(-c2cc(C)cc(C)c2)c1N | i | 5.3 | i | 50.0 | -0.1 | 6.0 | 69.9* | 57.1* | 57.5*
CC(C)c1ccc(CNC(=O)CCc2ccccc2)cc1 | i | -3.3 | i | 39.4 | 1.1 | 8.0 | x | x | x
COc1ccc(-c2cc3ccccc3nc2N)cc1OC | i | -6.1 | i | 31.6 | -0.7 | 11.0 | x | x | x
COC(=O)Nc1ccc(SCC(=O)c2cccc([N+](=O)[O-])c2)cc1 | i | 138.8 | i | 54.1* | 2.3 | 24.0 | 62.8* | 58.2* | 40.6
Cc1ccc(NC2CCCN(C(=O)c3cc4ncccn4n3)C2)cc1C (configuration not stated) | i | 9.1 | i | 3.5 | 1.2 | -19.0 | x | x | x
CC(C)(C)C(=O)Nc1ccc(NC(=O)C(C)(C)C)cc1 | i | 12.2 | i | -5.3 | -0.7 | 27.5 | x | x | x
COc1ccc2ncc(S(=O)(=O)c3ccccc3)c(N3CCN(c4ccccc4)CC3)c2c1 | i | 61.8 | i | 15.5 | 1.2 | 26.7 | x | x | x
CCSc1nnc(NC(=O)c2ccccn2)s1 | i | 58.3 | i | 54.9* | -0.4 | 24.3 | 61.0* | x | x
Cc1cc(C(=O)Nc2ccccc2N2CCOCC2)c(C)o1 | i | 10.3 | i | 17.8 | -0.1 | -4.7 | x | x | x
CN1C(=O)c2cccc(NC(=O)Cc3ccccc3)c2C1=O | i | -1.9 | i | 50.1* | 0.1 | 28.5 | 49.9* | 60.1* | 35.8
O=C(NCC1CCCN1S(=O)(=O)c1cccs1)C(=O)Nc1ccccc1 (configuration not stated) | i | 31.0 | i | 3.2 | -1.3 | x | x | x | x
O=C(CN(c1ccccc1)S(=O)(=O)c1ccccc1)Nc1ccc(F)cc1 | i | -8.0 | i | 21.9 | 0.0 | 14.8 | x | x | x
CCSc1nsc(NC(=O)Nc2cccc(F)c2)n1 | i | 58.3 | i | 50.2* | -2.9 | 11.2 | 77.5* | 47.0 | 85.2*
CC1(C)[C@@H](O)CC[C@]2(C)C3C(O)C=C4[C@H]5C[C@@](C)(CO)CC[C@]5(C)CC[C@]4(C)[C@]3(C)CC[C@@H]12 (some centres not stated) | i | 6.3 | i | 62.4* | 0.9 | x | 70.0* | 63.8* | 50.3*
CCSc1nnc(NC(=O)c2ccccc2C)s1 | i | -21.8 | i | 57.1* | -7.9 | 5.9 | 47.7 | x | x
O=S(=O)(c1ccc(Br)s1)N1CCN(CCc2ccccc2)CC1 | x | -9.8 | x | 60.8* | 0.3 | x | 63.0* | 33.5 | 28.4
SMILES | CHT block | Mot1-301 SUMO | CHT PAM | NALP3 yeast inh | Bfl-1 A1 inh | NALP1 inh | NALP3 yeast conf | Casp1 ASC ctr | NALP3 yeast rt
O=C(Nc1ccccn1)Nc1ccccc1Cl | i | 10.1 | i | 66.4* | -5.4 | 19.0 | 72.3* | 61.0* | 44.0
CCOC(=O)N=Nc1c2ccccc2c2nc3no[nH]c3nc12 | x | x | x | 86.3* | x | -7.8 | 91.6* | 71.5* | 61.9*
CN1CCc2cccc3c2[C@H]1Cc1ccc(O)c(O)c1-3 | i | 9.5 | i | 51.5*! | 0.6 | 100.6* | 58.7* | 24.4 | 28.5
Cc1sc2ncnc(NCc3ccccc3)c2c1C | i | 9.1 | i | 31.2 | -1.0 | 1.4 | x | x | x
Cc1ccc2nc(N3C(=O)CNC3=S)sc2c1 | i | -48.1 | i | 80.6* | -7.1 | -7.2 | 61.1* | 87.4* | 82.6*
CCOc1cc(/C=N/Nc2cc(C)nc(-n3nc(C)cc3C)n2)ccc1O | i | -3.3 | i | 76.7* | 8.6* | 4.7 | 54.0* | 18.8 | 35.6
CN(CC(=O)NC(=O)Nc1ccccc1F)Cc1ccccc1F | x | 38.4 | x | 27.3 | -0.4 | x | x | x | x
O=C(/C=C/c1ccccc1Br)c1ccc2c(c1)OCO2 | i | -15.8 | i | 62.0* | -4.5 | -1.5 | 59.7* | 19.6 | 29.1
CCCN(CCC)c1nc(-c2ccccn2)nc2ccccc12 | i | -27.8 | i | 50.0* | 1.1 | 21.2 | 75.5* | x | x
Cc1csc2nc(O)c(C(=O)NCCC3=CCCCC3)c(=O)n12 | i | 3.6 | i | 55.9* | -0.5 | x | 74.6* | 28.9 | 55.1*
Cc1ncc(CO)c2cc(C(=O)Nc3ccccc3Cl)c(=Nc3cccc(C(N)=O)c3)oc12 | i | -6.8 | i | 15.2 | -0.4 | 9.9 | x | x | x
Cc1cc(C(=O)CN2CCN(CC(=O)Nc3ccc(F)cc3)CC2)c(C)n1C1CC1 | x | -23.3 | x | 5.0 | -0.6 | x | x | x | x
N/C(=N\N=C/c1ccc(F)cc1)N/N=C\c1ccc(F)cc1 | i | -28.6 | i | 63.9* | 0.9 | -10.1 | 76.2* | 69.9* | 64.7*
CCOc1ccccc1NC(=O)c1ccc(S(=O)(=O)N(C)c2ccccc2)cc1 | x | 76.7 | x | 28.9 | 1.0 | x | x | x | x
CCOc1ccc(C(=O)CCc2nc3ccccc3s2)cc1 | i | 29.7 | i | 67.4* | 0.0 | 8.6 | 66.8* | 65.3* | 59.5*
O=C(NCC(c1ccccc1)N1CCCC1)C1CCN(C(=O)Nc2ccccc2)CC1 (configuration not stated) | x | x | x | 14.8 | x | x | x | x | x
O=C(N/N=C/c1cccc(OC(=O)c2cccc(Br)c2)c1)c1ccncc1 | i | 5.8 | i | 12.4 | 1.2 | 13.2 | x | x | x
